Lamin A splicing: modulators of lamin A splicing; Potency, µM (titrated, usually from 46.1 µM), for inactives: top-dose ratio change, negative = inhibition, usual class: inhibitors; AID 1487; 200,000 tested, 0.01% active; HeLa LMNA splicing GFP/RFP minigene ratio, 48 h; active means well fitted inhibition curve with a large enough effect in the signal ratio, with a control signal flat, not every such curve was filed as active; inconclusive means small, poorly fitted or top-dose-only effect, or effect the other way, or a change in a side signal; the % refers to the signal ratio; further: potency means the concentration at half of the fitted maximal effect; on the % scale 0 is the no-effect control and ±100 the full control effect
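S3 HeLa cells stably expressing lamin A-EGFP splicing minigene plus DsRed2, 600 cells/well, 48 h compound exposure at 37C. Laser-scanning cytometry; analysed as GFP (500-530 nm)/RFP (575-640 nm) total intensity ratio; 0.5% DMSO vehicle.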
MBNL1-CUG inh: MBNL1-poly(CUG) RNA binding inhibition; Q9NR56; TR-FRET MBNL1-His/biotin-(CUG)12 binding, 665/545 ratio; Potency, µM (series often up to 57.5 µM), inactives show top-dose activity change, negative = inhibition, actives largely listed as inhibitors; 280,000 tested, 0.036% active; AID 2675; active means well fitted inhibition curve with a large enough effect in the signal ratio, with a control signal flat, not every such curve was filed as active; inconclusive means small, poorly fitted or top-dose-only effect, or effect the other way, or a change in a side signal; inactive means no such curve, though single readings can be large or run the other way; the % refers to the signal ratio; further: potency means the concentration at half of the fitted maximal effect; on the % scale 0 is the no-effect control and ±100 the full control effect
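TR-FRET readout: Ex 340 nm, 665/545 nm emission ratio, normalized to buffer-only (basal) and MBNL1-(CUG)12 controls. Complex of MBNL1-His with Biotin-(CUG)12, compounds 92 nM–58 uM, incubated 60 min at room temperature.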
NPSR antag: blocks cAMP signaling of the human neuropeptide S receptor. Q6W5P4. CHO-NPSR cells, cAMP TR-FRET, antagonist mode. Potency, µM (doses to about 38.3 µM), inactives show at the top dose activity change, negative = inhibition, hits mostly inhibitors. 220,000 tested, 1% active. AID 1461; further: potency means the concentration at half of the fitted maximal effect; on the % scale 0 is the no-effect control and ±100 the full control effect; nearly all actives have a fitted effect of over 50% in size
HTT ATP protect: cytoprotection in Huntington HTT-Q103 PC12 cell model; PC12 HTT-Q103 induced, cytoprotection, ATP luminescence, 40 h; Potency, µM (titrated, usually from 56.4 µM), without a hit: cytoprotection (ATP increase), most hits filed as activators; 230,000 tested, 0.14% active; AID 1471; further: potency means the concentration at half of the fitted maximal effect; % of control where 0% means no effect; nearly all actives have a fitted effect of over 45% in size
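Compounds were screened for protection of PC12 cells against cell death after tebufenozide induction (100 nM final) of mutant Huntingtin exon 1 (Q103) fused to GFP.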
HttQ103 aggreg: mutant huntingtin aggregation inhibition. AID 1688. PC12 HttQ103-GFP aggregates, Acumen cytometry, 40 h. 220,000 tested, 1.1% active. Potency, µM (top dose mostly 46.1 µM), for inactives: top-dose activity change, negative = inhibition, usual class: inhibitors; further: potency means the concentration at half of the fitted maximal effect; on the % scale 0 is the no-effect control and ±100 the full control effect; nearly all actives have a fitted effect of over 60% in size
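Using laser scanning cytometry, GFP-positive aggregates were counted after lysis of PC12 cells induced with 100 nM tebufenozide to express HTT exon 1 Q103–GFP. Compounds were tested in titration.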
CBFb RUNX1 block: CBF-beta/RUNX1 interaction disruption. Q01196+Q13951. AlphaScreen CBFb-His/RUNX1-biotin binding, biochemical. Potency, µM (highest dose often 59.8 µM), for inactives: top-dose activity, negative = inhibition, usual class: inhibitors. 230,000 tested, under 10 active. AID 1477; further: % of control where 0% means no effect
Target sequence (Q01196 whole entry, looked up): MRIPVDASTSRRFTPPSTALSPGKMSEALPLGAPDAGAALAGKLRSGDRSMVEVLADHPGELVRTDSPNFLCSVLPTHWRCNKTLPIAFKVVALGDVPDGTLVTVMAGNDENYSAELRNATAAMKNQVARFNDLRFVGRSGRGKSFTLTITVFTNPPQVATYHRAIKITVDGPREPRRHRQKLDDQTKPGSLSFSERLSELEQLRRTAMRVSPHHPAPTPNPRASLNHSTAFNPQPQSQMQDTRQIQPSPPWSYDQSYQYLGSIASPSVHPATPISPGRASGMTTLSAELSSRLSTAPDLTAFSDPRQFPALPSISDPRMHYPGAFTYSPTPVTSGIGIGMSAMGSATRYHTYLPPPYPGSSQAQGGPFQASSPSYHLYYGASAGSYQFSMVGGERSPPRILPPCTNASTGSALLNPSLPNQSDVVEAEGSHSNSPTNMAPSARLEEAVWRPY
Target sequence (Q13951 whole entry, looked up): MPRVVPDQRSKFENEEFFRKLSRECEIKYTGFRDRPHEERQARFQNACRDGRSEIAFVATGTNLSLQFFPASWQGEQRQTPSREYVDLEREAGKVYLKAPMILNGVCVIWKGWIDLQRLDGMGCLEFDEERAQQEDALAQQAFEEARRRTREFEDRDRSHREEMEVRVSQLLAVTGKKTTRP
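CBF-beta (His) and RUNX1 (biotin), 30 nM each; 20 min preassociation; + compound, 15 min; + beads 50 ng each (Ni, streptavidin), 90 min; RT; AlphaScreen read.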
The depositor's hits bear a star; [ ] = another dose, or the depositor's remark. Rows were chosen to be rich in hits. Some 1.1% of all compounds tested hit in one or more screens of this group. Unless noted, the call rests on the fitted dose curve; in most records, active means well fitted curve in the direction sought with a large enough effect; inconclusive means small, poorly fitted or top-dose-only effect, or another doubt; inactive means no such curve, though single readings can be large; an effect the other way counts as inactive or inconclusive.

Results for CC1(c2ccccc2)CC(C)(C)N2C(=O)C3(C(C#N)=C(N)Oc4cc(O)ccc43)c3cccc1c32 (configuration not stated) ?
Lamin A splicing: 19.9%; MBNL1-CUG inh: -3.6%; NPSR antag: inconclusive; HTT ATP protect: -7.1%; HttQ103 aggreg: -12.5%; CBFb RUNX1 block: -13.2%

What do the screens show for `OC(COCc1ccc(Cl)cc1)CN1CCN(CC(O)COCc2ccc(Cl)cc2)CC1` (configuration not stated)?
Lamin A splicing: -21.4%; MBNL1-CUG inh: -18.8%; NPSR antag: inconclusive; HTT ATP protect: -19.7%[10 µM]; HttQ103 aggreg: 3.98µM*; CBFb RUNX1 block: 14.2%

How did COc1ccc(-n2c(C)c([N+](=O)[O-])c3ccc(O)c(CN4CCCCC4)c32)cc1 do in these assays?
Lamin A splicing: -4.7%; MBNL1-CUG inh: inconclusive; NPSR antag: inconclusive; HTT ATP protect: -7.0%; HttQ103 aggreg: 10µM*; CBFb RUNX1 block: -25.6%

What do the screens show for `S=c1nc(SCc2ccccc2)[nH]c2ccccc12`?
MBNL1-CUG inh: 172.9%; NPSR antag: 10µM*; HTT ATP protect: -8.9%; HttQ103 aggreg: -16.2%; CBFb RUNX1 block: -0.1%

Results for Cc1ccc(/C=C2\Oc3c(ccc(O)c3CN3CCN(CCO)CC3)C2=O)cc1 ?
MBNL1-CUG inh: inconclusive; NPSR antag: 10µM*; HTT ATP protect: 28.1%; HttQ103 aggreg: 5.4%; CBFb RUNX1 block: 4.9%

How did O=C(c1ccc(Cl)cc1)N1CCC(O)(CSc2ccc(Cl)cc2Cl)CC1 do in these assays?
Lamin A splicing: inconclusive; MBNL1-CUG inh: -1.4%; NPSR antag: inconclusive; HTT ATP protect: 36.7%[10 µM]; HttQ103 aggreg: 10µM*; CBFb RUNX1 block: 6.6%

What do the screens show for `COC(=O)/C=C/c1cc(O)ccc1O`?
HTT ATP protect: -81.6%; CBFb RUNX1 block: 4.2%

How did Cc1cccc(C(=O)Nc2ccc(N3CCC(N4CCCCC4)CC3)c(C(=O)O)c2)c1 do in these assays?
Lamin A splicing: 13.9%[46 µM]

How did Cc1ccc(C2=NC(C(F)(F)F)(C(F)(F)F)c3c(n(-c4ccc(F)cc4)c(=O)[nH]c3=O)N2)cc1 do in these assays?
Lamin A splicing: inconclusive; NPSR antag: -7.1%; HTT ATP protect: 3.1%[10 µM]; HttQ103 aggreg: inconclusive; CBFb RUNX1 block: 1.7%

Results for C=CCn1c(NCCc2ccccc2)nc2c1c(=O)n(C)c(=O)n2C ?
Lamin A splicing: inconclusive; MBNL1-CUG inh: -9.1%; NPSR antag: -0.5%[46.1 µM]; HTT ATP protect: 11.0%[10 µM]; HttQ103 aggreg: 11.2µM*; CBFb RUNX1 block: -1.9%

What do the screens show for `CC(C)(C)c1cc(-c2csc(Nc3ccccc3)[n+]2Cc2ccc(C(=O)O)cc2)cc(C(C)(C)C)c1O`?
MBNL1-CUG inh: -0.5%; NPSR antag: 12.6µM*; HTT ATP protect: -4.9%[10 µM]; HttQ103 aggreg: 0.9%[9.22 µM]; CBFb RUNX1 block: -13.2%

How did Cc1ccc(CN2CCc3c(OCc4ccc(F)cc4)cccc3C2=O)cc1 do in these assays?
Lamin A splicing: inconclusive; MBNL1-CUG inh: -2.4%; NPSR antag: -35.4%; HTT ATP protect: 29.9%[10 µM]; HttQ103 aggreg: inconclusive; CBFb RUNX1 block: inconclusive

Results for Cc1csc(N/N=C/c2ccc(O)c([N+](=O)[O-])c2)n1 ?
Lamin A splicing: inconclusive; MBNL1-CUG inh: inconclusive; NPSR antag: 10µM*; HTT ATP protect: 3.0%[10 µM]; CBFb RUNX1 block: inconclusive

How did NC(N)=N[C@H](CC(=O)O)c1ccccc1 do in these assays?
HTT ATP protect: -12.3%[10 µM]

How did O=C(CSc1c2c(nc3ccccc13)CCCC2)NCc1ccco1 do in these assays?
MBNL1-CUG inh: inconclusive; NPSR antag: -24.9%; HTT ATP protect: inconclusive; HttQ103 aggreg: 12.6µM*; CBFb RUNX1 block: -17.3%

What do the screens show for `COC(=O)C1=C(C(=O)OC)[C@@H]2Nc3ccccc3[C@@]23C[C@@H](C(=O)OC)N(S(=O)(=O)c2ccc4c(c2)OCCN4C)C3=N1`?
Lamin A splicing: -6.8%[9.22 µM]; HTT ATP protect: -30.0%[10 µM]; CBFb RUNX1 block: -10.6%[13.1 µM]

Results for O=C1C(Nc2ccc(O)cc2)=C/C(=N/S(=O)(=O)c2cccs2)c2ccccc21 ?
Lamin A splicing: inconclusive; MBNL1-CUG inh: inconclusive; NPSR antag: 6.31µM*; HTT ATP protect: -56.9%[10 µM]; HttQ103 aggreg: 2.51µM*

What do the screens show for `CCN(CC)CCC[C@H](C)Nc1c2ccc(Cl)cc2nc2ccc(OC)cc12`?
Lamin A splicing: inconclusive; HTT ATP protect: -75.6%[17.1 µM]; HttQ103 aggreg: inconclusive; CBFb RUNX1 block: 13.1%[21.7 µM]

What do the screens show for `C=COC(=O)/C=C/C`?
CBFb RUNX1 block: 9.3%

What do the screens show for `CCn1cc(S(=O)(=O)c2cccc(Cl)c2)c(=O)c2cc(F)c(N3CCN(C)CC3)cc21`?
Lamin A splicing: -27.0%[46 µM]

How did COc1cc2ncnc(NCc3cccc(Cl)c3)c2cc1OC do in these assays?
MBNL1-CUG inh: -0.8%; NPSR antag: 20.5%; HTT ATP protect: -77.1%; HttQ103 aggreg: 14.1µM*; CBFb RUNX1 block: 8.5%

What do the screens show for `COc1ccc(C(=O)/C(C#N)=N/Nc2ccc([N+](=O)[O-])cc2)cc1`?
Lamin A splicing: inconclusive; MBNL1-CUG inh: 5.1%; NPSR antag: -13.2%; HTT ATP protect: -161.8%; HttQ103 aggreg: 1.26µM*; CBFb RUNX1 block: -13.2%

Results for COc1ccc(NS(=O)(=O)c2cc(NC(=O)C3CC3)ccc2N2CCCCC2)cc1 ?
Lamin A splicing: inconclusive; MBNL1-CUG inh: -3.0%; NPSR antag: 12.6µM*; HTT ATP protect: -43.7%; HttQ103 aggreg: inconclusive; CBFb RUNX1 block: -11.0%

What do the screens show for `Cc1ccc(F)cc1NC(=O)Cn1c(=O)nc(-c2ccccc2F)c2cc(Cl)ccc21`?
Lamin A splicing: -2.3%[46 µM]

What do the screens show for `Cc1cccc2nc(-c3ccco3)c(Nc3ccccc3)n12`?
MBNL1-CUG inh: 6.6%; NPSR antag: -34.1%; HTT ATP protect: -26.1%; HttQ103 aggreg: 13.7%; CBFb RUNX1 block: -21.3%

How did CCOc1cc([C@@H]2C[C@H]3CN(c4ccccc4)C(=O)[C@]34CCCN24)ccc1OC do in these assays?
MBNL1-CUG inh: -6.8%; NPSR antag: 22.3%; HTT ATP protect: -161.3%; HttQ103 aggreg: 7.08µM*; CBFb RUNX1 block: 13.9%

How did O=C(CCl)Nc1cn(-c2ccccc2)nc1-c1ccccc1 do in these assays?
Lamin A splicing: inconclusive; MBNL1-CUG inh: -8.7%; NPSR antag: -19.4%; HTT ATP protect: -192.2%; HttQ103 aggreg: 22.4µM*; CBFb RUNX1 block: -3.1%

How did CC(C)[C@H](O)CC[C@@H](C)C1CC[C@H]2C3CC=C4C[C@@H](O)CC[C@]4(C)C3CC[C@]12C (some centres not stated) do in these assays?
HTT ATP protect: -39.6%; CBFb RUNX1 block: 10.4%
